PubChem BioAssay (Tox21)
A number with no mark means an inactive call. Records with an inconclusive call do not appear. A call without a number means that no potency is given here. The source made the active and inactive calls. Unless noted, calls follow the shape of the dose curve; as a rule, active = well fitted curve in the direction sought with a large enough effect in the repeat runs; inconclusive = weak or mixed curves; inactive = no such curve, though single readings can be large; an effect the other way counts as inactive or inconclusive.

Assays:
[1] = qHTS assay to identify small molecule antagonists of the estrogen receptor alpha (ER-alpha) signaling pathway using the BG1 cell line in the presence of 0.1 nM 17-beta-estradiol - cell viability counter screen (AID 1259241); also: nearly all actives have a fitted effect of over 40% in size
Summary of the method: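 In this screen, hormone-deprived VM7Luc4E2 cells were seeded at 4,000 per well, dosed with compound and 0.1 nM estradiol final, and incubated 22 hr at 37C and 5% CO2; fluorogenic live-cell protease signal reported viability.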

[2] = biological target: Estrogen receptor (Homo sapiens) (UniProt P03372); assay: qHTS assay to identify small molecule antagonists of the estrogen receptor alpha (ER-alpha) signaling pathway using the BG1 cell line in the presence of 0.1 nM 17-beta-estradiol (AID 1259244); also: nearly all actives have a fitted effect of over 50% in size
Estrogen receptor (Homo sapiens), sequence (P03372 whole entry, looked up): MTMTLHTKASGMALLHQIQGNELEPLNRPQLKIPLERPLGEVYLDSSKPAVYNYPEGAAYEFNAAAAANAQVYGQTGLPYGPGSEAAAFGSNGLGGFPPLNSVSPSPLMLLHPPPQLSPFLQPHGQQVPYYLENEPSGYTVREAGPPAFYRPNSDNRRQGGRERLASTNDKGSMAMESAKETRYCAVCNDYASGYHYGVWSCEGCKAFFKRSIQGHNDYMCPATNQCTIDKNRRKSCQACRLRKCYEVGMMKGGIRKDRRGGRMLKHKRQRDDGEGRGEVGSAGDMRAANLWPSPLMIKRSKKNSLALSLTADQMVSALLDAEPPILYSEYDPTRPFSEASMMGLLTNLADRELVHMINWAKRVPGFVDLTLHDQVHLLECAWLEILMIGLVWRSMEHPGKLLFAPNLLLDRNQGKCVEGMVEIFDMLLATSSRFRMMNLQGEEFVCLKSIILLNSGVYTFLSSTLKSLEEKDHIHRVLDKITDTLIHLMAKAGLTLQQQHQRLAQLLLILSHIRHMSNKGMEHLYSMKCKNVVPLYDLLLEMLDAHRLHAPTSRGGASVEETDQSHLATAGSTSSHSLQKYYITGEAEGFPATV
Summary of the method: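 VM7Luc4E2 cells (endogenous full-length ER-alpha, stable 4xERE-luciferase) were grown 5 days in phenol red-free medium with charcoal-stripped FBS, then exposed 22 h at 37C to compounds plus 0.1 nM (final) 17beta-estradiol; ONE-Glo luminescence read-out.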

[3] = qHTS assay to identify small molecule HDAC inhibitors (AID 1259364); also: top concentration of the series differs between compounds; nearly all actives have a fitted effect of over 45% in size
Summary of the method: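 Wild-type HCT-116 cells were plated overnight, exposed to compounds for 2 h at 37 °C, then given HDAC-Glo class I/II luminogenic reagent for 30 min at room temperature before luminescence was read.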

[4] = qHTS assay to identify small molecule HDAC inhibitors - cell viability counter screen (AID 1259365); also: series mostly up to about 92 µM; nearly all actives have a fitted effect of over 50% in size
Summary of the method: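 Measured quantity is CellTiter-Glo luminescence from wild-type HCT-116 cells after compound incubation of 2hr at 37C, 5% CO2; reagent developed 30min at room temperature.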

[5] = qHTS assay to identify small molecule agonists of the sonic hedgehog signaling (Shh) pathway - cell viability counter screen (AID 1259366); also: nearly all actives have a fitted effect of over 50% in size
Summary of the method: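 In quantitative high-throughput format, 3T3 Gli1-Luc cells were exposed to compounds for 24hr and multiplexed for viability using CellTiter-Fluor, incubated 1hr at 37C before the fluorescence read.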

[6] = qHTS assay to identify small molecule antagonists of the sonic hedgehog signaling (Shh) pathway - cell viability counter screen (AID 1259367); also: nearly all actives have a fitted effect of over 55% in size
Summary of the method: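 Cells: 3T3 Gli1-Luc, 2,000/well, 4 hr pre-incubation. Compounds in DMSO, then conditioned medium. Incubation 24 hr, 37C, 5% CO2. CellTiter-Fluor at 23 hr, 1 hr, fluorescence.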

[7] = qHTS assay to identify small molecule agonists of the sonic hedgehog signaling (Shh) pathway (AID 1259368; calls by dose curve; also: series mostly up to about 92 µM; nearly all actives have a fitted effect of over 15% in size)
Summary of the method: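 NIH/3T3-derived 3T3Gli1-Luc cells carrying a stably integrated Gli1 response element–firefly luciferase reporter were plated, left 4 hr at 37 C, then given compounds in DMSO for 24 hr. Luminescence was read 30 min after adding luciferase reagent.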

[8] = qHTS assay to identify small molecule antagonists of the sonic hedgehog signaling (Shh) pathway (AID 1259369; calls by dose curve; also: nearly all actives have a fitted effect of over 45% in size; also: potency is read from the fitted curve at half-maximal effect)
Summary of the method: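 NIH/3T3-derived 3T3Gli1-Luc cells with stably integrated Gli1-Luc reporter were preincubated 4hr at 37 C, then given compounds in DMSO plus Shh conditioned medium and incubated 24hr. Firefly luciferase luminescence read after 30min reagent at room temperature.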

[9] = biological target: Estrogen receptor beta (Homo sapiens) (UniProt Q92731); assay: qHTS assay to identify small molecule antagonists of the estrogen receptor beta (ER-beta) signaling pathway (AID 1259378; active = well fitted inhibition curve with a large enough effect in the signal ratio in the repeat runs, not every such curve was filed as active; the % refers to the signal ratio)
Estrogen receptor beta (Homo sapiens), sequence (Q92731 whole entry, looked up): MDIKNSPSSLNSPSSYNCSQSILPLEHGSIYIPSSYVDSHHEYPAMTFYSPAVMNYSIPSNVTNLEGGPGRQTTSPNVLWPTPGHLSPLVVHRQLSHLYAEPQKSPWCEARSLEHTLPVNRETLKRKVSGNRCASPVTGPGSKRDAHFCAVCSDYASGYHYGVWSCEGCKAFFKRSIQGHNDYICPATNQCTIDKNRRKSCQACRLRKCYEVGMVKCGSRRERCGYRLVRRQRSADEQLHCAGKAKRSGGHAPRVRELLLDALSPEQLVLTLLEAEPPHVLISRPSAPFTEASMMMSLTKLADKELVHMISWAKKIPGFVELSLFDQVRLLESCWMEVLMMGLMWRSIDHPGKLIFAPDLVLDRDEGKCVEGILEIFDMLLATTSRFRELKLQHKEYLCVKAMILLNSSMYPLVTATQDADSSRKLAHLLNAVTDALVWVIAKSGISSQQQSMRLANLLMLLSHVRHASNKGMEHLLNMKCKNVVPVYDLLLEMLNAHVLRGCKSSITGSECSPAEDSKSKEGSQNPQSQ
Summary of the method: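 Antagonist mode: compounds added to beta-lactamase reporter HEK293T ER-beta-UAS cells stimulated with E2 (1nM final), 16 hr at 37C. LiveBLAzer B/G FRET substrate, 2 hours room temperature, fluorescence read-out.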

[10] = qHTS assay to identify small molecule agonists of the androgen receptor (AR) signaling pathway in the presence of an antagonist - cell viability counter screen (AID 1259379); also: series mostly up to about 92 µM; nearly all actives have a fitted effect of over 25% in size
Summary of the method: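 MDA-kb2 human breast carcinoma cells (stable MMTV-luciferase, AR/GR responsive) were seeded 3,000 cells/well, pre-incubated 5 hr at 37C without CO2, then given 3.0uM nilutamide and compounds at 15 concentrations for 16 hr. Viability was read by CellTiter-Fluor fluorescence.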

[11] = qHTS assay to identify small molecule agonists of the estrogen receptor beta (ER-beta) signaling pathway - cell viability counter screen (AID 1259380); also: nearly all actives have a fitted effect of over 30% in size
Summary of the method: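 ER-beta-UAS-bla HEK293T cells in medium with 2% charcoal-stripped FBS were preincubated 6 hr at 37C, dosed with compound in DMSO for 16 hr, then after the bla read, CellTiter-Glo was added for 30 min at room temperature; luminescence recorded.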

[12] = qHTS assay to identify small molecule antagonists of the estrogen receptor beta (ER-beta) signaling pathway - cell viability counter screen (AID 1259382);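 also: HEK293T cells carrying ER-beta-UAS-bla reporter stimulated with estradiol; series mostly up to about 92 µM; nearly all actives have a fitted effect of over 55% in size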
Summary of the method: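 ER-beta-UAS-bla HEK293T cells (2,000/well, 2% charcoal-stripped FBS) were pre-incubated 6 hr at 37C, then given compound plus 1nM final 17-beta-estradiol for 16 hr. Viability was read in the same wells by CellTiter-Glo luminescence after 30 min at room temperature.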

[13] = biological target: Estrogen receptor (Homo sapiens) (UniProt P03372); assay: qHTS assay to identify small molecule agonists of the estrogen receptor alpha (ER-alpha) signaling pathway in the presence of an antagonist (AID 1259383; calls by dose curve; also: top concentration of the series differs between compounds; nearly all actives have a fitted effect of over 15% in size)
Summary of the method: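 VM7Luc4E2 cells (endogenous full-length ER-alpha, 4×ERE-luciferase) were precultured 5 days in phenol red-free medium with 10% charcoal-stripped FBS, given 10.0nM ICI-182,780 (final), then treated with compounds at 15 concentrations for 22hr at 37C; luminescence read with ONE-Glo.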

[14] = qHTS assay to identify small molecule agonists or antagonists of the thyroid stimulating hormone receptor (TSHR) signaling pathway - wild type cell line counter screen (AID 1259384; calls by dose curve)
Summary of the method: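 Counter screen in untransfected Hek293: compounds (15-point titration, triplicate) plus phosphodiesterase inhibitor Ro20-1724 added after 18 h plating; 30 min RT. Intracellular cAMP via competitive d2/cryptate immunoassay, 1 h incubation.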

[15] = biological target: Thyrotropin receptor (Homo sapiens) (UniProt P16473); assay: qHTS assay to identify small molecule antagonists of the thyroid stimulating hormone receptor (TSHR) signaling pathway (AID 1259385; calls by dose curve; also: nearly all actives have a fitted effect of over 20% in size)
Thyrotropin receptor (Homo sapiens), sequence (P16473 whole entry, looked up): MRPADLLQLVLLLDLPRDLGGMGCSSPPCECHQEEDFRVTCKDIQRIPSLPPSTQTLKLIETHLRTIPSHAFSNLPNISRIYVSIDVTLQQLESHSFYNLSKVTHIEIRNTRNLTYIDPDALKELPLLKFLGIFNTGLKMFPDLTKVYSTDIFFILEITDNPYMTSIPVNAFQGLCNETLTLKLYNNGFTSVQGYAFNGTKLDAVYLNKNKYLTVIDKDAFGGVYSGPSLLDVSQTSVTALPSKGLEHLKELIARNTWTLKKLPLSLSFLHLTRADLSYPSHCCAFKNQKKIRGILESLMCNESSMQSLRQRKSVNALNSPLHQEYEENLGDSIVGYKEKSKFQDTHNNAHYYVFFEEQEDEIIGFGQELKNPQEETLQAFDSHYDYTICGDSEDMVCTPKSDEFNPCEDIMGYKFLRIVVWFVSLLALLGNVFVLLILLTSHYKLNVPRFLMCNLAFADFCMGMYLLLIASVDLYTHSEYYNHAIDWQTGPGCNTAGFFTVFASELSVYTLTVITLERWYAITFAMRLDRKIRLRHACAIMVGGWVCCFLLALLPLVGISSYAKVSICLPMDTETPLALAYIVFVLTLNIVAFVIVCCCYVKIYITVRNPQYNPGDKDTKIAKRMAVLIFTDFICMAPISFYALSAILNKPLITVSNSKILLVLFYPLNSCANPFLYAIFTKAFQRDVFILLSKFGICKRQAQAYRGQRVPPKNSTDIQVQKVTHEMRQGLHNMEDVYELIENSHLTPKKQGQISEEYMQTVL
Summary of the method: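 Antagonist mode: compound-treated TSHR-expressing HEK293 cells were stimulated with 1.5 ng/mL TSH (final) in presence of Ro20-1724 for 30 min at RT. HTRF cAMP detection after 1 h; each compound tested at 15 concentrations, triplicate.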

[16] = qHTS assay to identify small molecule phospholipidosis (PLD) inducers (AID 1259344; active = well fitted curve in the direction sought with a large enough effect; an effect the other way counts as inactive or inconclusive)
Summary of the method: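 Phospholipidosis is scored by imaging LipidTOX-stained pits in HepG2 cells exposed to compound for 24 h at 37 C; pit counts and integrated intensities per well and per cell serve as outputs.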

[17] = biological target: Estrogen receptor beta (Homo sapiens) (UniProt Q92731); assay: qHTS assay to identify small molecule agonists of the estrogen receptor beta (ER-beta) signaling pathway (AID 1259377; active = well fitted activation curve with a large enough effect in the signal ratio in the repeat runs, not every such curve was filed as active; the % refers to the signal ratio)
Summary of the method: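 Reporter cells (HEK293T, ER-beta-UAS-bla) receive compounds or DMSO after a 6 hr pre-incubation. They then incubate 16 hr at 37C/5% CO2, and fluorescence from LiveBLAzer B/G substrate is measured after 2 hours at room temperature.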

[18] = biological target: Androgen receptor (Homo sapiens) (UniProt P10275); assay: qHTS assay to identify small molecule antagonists of the androgen receptor (AR) signaling pathway using the MDA cell line in the presence of 0.5 nM R1881 (AID 1259243); also: nearly all actives have a fitted effect of over 50% in size; also: potency is read from the fitted curve at half-maximal effect
Androgen receptor (Homo sapiens), sequence (P10275 whole entry, looked up): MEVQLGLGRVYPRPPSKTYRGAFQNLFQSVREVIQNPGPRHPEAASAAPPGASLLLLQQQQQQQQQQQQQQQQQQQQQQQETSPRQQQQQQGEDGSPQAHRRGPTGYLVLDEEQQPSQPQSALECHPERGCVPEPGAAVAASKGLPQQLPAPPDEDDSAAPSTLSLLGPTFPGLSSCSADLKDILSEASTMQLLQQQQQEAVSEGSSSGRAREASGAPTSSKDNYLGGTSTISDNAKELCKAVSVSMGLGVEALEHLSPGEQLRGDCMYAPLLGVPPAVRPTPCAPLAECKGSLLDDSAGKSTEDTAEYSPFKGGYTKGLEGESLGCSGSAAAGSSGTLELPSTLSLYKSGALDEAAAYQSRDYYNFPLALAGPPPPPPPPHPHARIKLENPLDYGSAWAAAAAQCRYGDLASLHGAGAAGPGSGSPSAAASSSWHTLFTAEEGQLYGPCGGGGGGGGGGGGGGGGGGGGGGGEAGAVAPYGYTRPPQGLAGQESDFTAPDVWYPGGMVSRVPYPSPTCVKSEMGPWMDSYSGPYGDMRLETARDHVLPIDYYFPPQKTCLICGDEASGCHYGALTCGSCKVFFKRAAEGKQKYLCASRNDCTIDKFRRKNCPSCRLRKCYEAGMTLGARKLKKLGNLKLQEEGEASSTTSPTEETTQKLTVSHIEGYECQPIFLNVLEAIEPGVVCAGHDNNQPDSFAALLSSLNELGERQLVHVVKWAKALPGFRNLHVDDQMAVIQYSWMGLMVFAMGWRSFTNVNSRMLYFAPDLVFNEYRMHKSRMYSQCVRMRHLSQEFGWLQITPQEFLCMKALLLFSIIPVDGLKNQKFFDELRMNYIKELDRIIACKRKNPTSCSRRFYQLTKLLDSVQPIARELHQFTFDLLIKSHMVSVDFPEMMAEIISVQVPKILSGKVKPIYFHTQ
Summary of the method: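 MDA-kb2 human breast carcinoma cells carrying an MMTV-luciferase reporter (AR- and GR-responsive) were plated, rested 5 hr at 37C, dosed with compounds, then stimulated with 0.5 nM R1881 (final) for 16 hr; luminescence was read after ONE-Glo.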

[19] = biological target: Androgen receptor (Homo sapiens) (UniProt P10275); assay: qHTS assay to identify small molecule agonists of the androgen receptor (AR) signaling pathway in the presence of an antagonist (AID 1259381; calls by dose curve; also: nearly all actives have a fitted effect of over 15% in size)
Summary of the method: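 MDA-kb2 human breast carcinoma cells carrying an MMTV-luciferase reporter (AR- and GR-responsive) were treated with compounds at 15 concentrations plus 3.0uM final nilutamide for 16hr at 37C without CO2; luminescence was read after ONE-Glo addition.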

[20] = qHTS assay to identify small molecule antagonists of the androgen receptor (AR) signaling pathway using the MDA cell line in the presence of 0.5 nM R1881 - cell viability counter screen (AID 1259242); also: nearly all actives have a fitted effect of over 45% in size
Summary of the method: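 MDA-kb2 cells (human breast carcinoma, stably carrying MMTV-luciferase reporter) were exposed to compounds with 0.5 nM R1881 (final) for 16 hr at 37C, 0% CO2; viability then read as live-cell protease fluorescence (CellTiter-Fluor, 30 min) in the same wells.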

Row | SMILES | outcome [1] | outcome [2] | Potency [3] | outcome [4] | Potency [5] | Potency [6] | outcome [7] | Potency [8] | Potency [9] | Potency [10] | Potency [11] | outcome [12] | outcome [13] | outcome [14] | outcome [15] | outcome [16] | Potency [17] | Potency [18] | Potency [19] | outcome [20]
1 | CC(CO)(CO)[N+](=O)[O-] | inactive | inactive | inactive | inactive | inactive | inactive | inactive | inactive | inactive | inactive | inactive | inactive | inactive | inactive | inactive |  |  |  |  | 
2 | N[C@@H](CCC(=O)O)C(=O)O | inactive |  | inactive | inactive | inactive | inactive | inactive |  |  | inactive | inactive | inactive | inactive | inactive | inactive | inactive |  |  |  | 
3 | CCOC(=O)c1cnc2c(cnn2CC)c1NN=C(C)C | inactive | inactive | inactive | inactive | inactive | inactive | inactive |  |  | inactive | inactive | inactive | inactive |  |  | inactive | inactive |  |  | 
4 | Cc1ccc(-c2ccccc2C#N)cc1 | inactive |  | inactive | inactive | inactive | inactive | inactive | inactive | inactive | inactive | inactive | inactive | inactive | inactive | inactive |  | inactive | 11.9 µM (active) | inactive | 
5 | CCOC(=O)C(=O)CCCCCCl |  | inactive | inactive | inactive | inactive | inactive | inactive | inactive | inactive | inactive | inactive | inactive | inactive | inactive | inactive |  | inactive | inactive | inactive | inactive
6 | O=S(=O)(O)c1cccc(S(=O)(=O)O)c1 | inactive |  | inactive | inactive | inactive | inactive | inactive | inactive |  | inactive | inactive | inactive | inactive | inactive | inactive |  |  | inactive | inactive | 
7 | CCN(Cc1ccccc1)c1ccccc1 | inactive |  | inactive | inactive |  | inactive | inactive | 48 µM (active) |  |  |  | inactive | inactive | inactive |  |  | inactive | 53.8 µM (active) | inactive | 
8 | CC(C)CC(C)(N)C#N (stereo unspecified) | inactive |  | inactive | inactive | inactive | inactive | inactive | inactive | inactive | inactive | inactive | inactive |  | inactive | inactive |  | inactive |  |  | 
9 | CC(C)(C)C(=O)c1ccccc1 | inactive | inactive | inactive | inactive | inactive | inactive | inactive | inactive |  | inactive | inactive | inactive | inactive | inactive | inactive |  |  |  |  | 
10 | NS(=O)(=O)Cc1noc2ccccc12 | inactive |  | inactive | inactive | inactive | inactive | inactive | inactive | inactive | inactive | inactive | inactive |  | inactive | inactive | inactive | inactive | inactive | inactive | 
11 | CC1=NN(c2cccc(S(=O)(=O)O)c2)C(=O)C1 |  | inactive | inactive | inactive | inactive | inactive | inactive | inactive |  | inactive | inactive | inactive | inactive | inactive |  |  |  | inactive | inactive | inactive
12 | Cc1ccc(C(=O)c2ccccc2)cc1 | inactive |  |  | inactive | inactive | inactive | inactive | inactive | inactive | inactive | inactive | inactive | inactive | inactive |  |  | inactive |  | inactive | inactive
13 | C=CCCCCCCCCC(=O)OCC | inactive |  | inactive | inactive | inactive | inactive | inactive | inactive | inactive | inactive | inactive | inactive | inactive | inactive |  |  | inactive |  |  | 
14 | CC(C)NNC(=O)c1ccncc1 | inactive |  | inactive | inactive | inactive | inactive | inactive | inactive |  | inactive | inactive | inactive |  | inactive |  | inactive |  | inactive | inactive | 
15 | CC(=O)Oc1cccc(C)c1 | inactive | inactive | inactive | inactive | inactive | inactive | inactive |  |  | inactive | inactive | inactive | inactive | inactive | inactive | inactive |  |  |  | 
16 | NO | inactive |  | inactive | inactive | inactive | inactive | inactive | inactive |  | inactive | inactive | inactive |  | inactive | inactive |  | inactive |  |  | 
17 | CN(C)CCCN(C)CCCN(C)C | inactive | inactive | inactive | inactive | inactive | inactive | inactive |  | inactive | inactive | inactive |  | inactive | inactive | inactive |  | inactive |  |  | 
18 | CC(C)c1ccc2ncccc2c1 | inactive |  | inactive | inactive | inactive | inactive | inactive | inactive | inactive | inactive | inactive | inactive | inactive |  |  |  | inactive |  |  | 
19 | [Ca+2] | inactive |  | inactive | inactive | inactive | inactive | inactive | inactive |  | inactive | inactive | inactive |  | inactive |  |  |  |  |  | 
